JMJD2A Tudor inh = blocks the human JMJD2A Tudor domain; Potency, µM (series often up to 114 µM), without a hit: at the highest dose activity change, negative = inhibition, most hits filed as inhibitors; 390,000 compounds, 4.4% hits; AlphaScreen JMJD2A-Tudor / H3K4me3 peptide binding; note: potency is the fitted concentration of half-maximal effect; % is set by controls: 0 for no effect and ±100 for the full control effect; nearly all actives have a fitted effect of over 50% in size
HP1b binding inh = HP1-beta chromodomain-methylated histone interaction inhibition; P83916; AlphaScreen HP1-beta / biotin-H3K9me3 peptide binding; Potency, µM (doses to about 114 µM), without a hit: top-dose activity change, negative = inhibition, actives largely listed as inhibitors; 390,000 compounds, 0.56% hits; AID 540317; note: potency is the fitted concentration of half-maximal effect; nearly all actives have a fitted effect of over 70% in size
Target sequence (P83916 whole entry, looked up): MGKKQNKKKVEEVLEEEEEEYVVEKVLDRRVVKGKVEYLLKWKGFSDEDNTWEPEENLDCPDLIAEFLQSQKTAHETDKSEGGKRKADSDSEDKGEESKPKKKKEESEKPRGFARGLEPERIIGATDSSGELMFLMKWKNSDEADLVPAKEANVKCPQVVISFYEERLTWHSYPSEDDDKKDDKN
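Compound inhibition of the preformed complex between 50 nM HP1-beta and 50 nM biotinylated H3K9me3 peptide was read by AlphaScreen. Buffer was PBS pH 7.4 with 0.01% Tween-20. Incubations ran 30 min at room temperature, with 10 ug/mL donor/acceptor beads.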
CtBP-E1A inh = inhibitors of CtBP/E1A interaction. AlphaScreen GST-E1A/His-CtBP binding, 1536-well; stronger effect = lower value. activity change, % (no concentration beside the values). 340,000 compounds, 0.49% hits. AID 651724; in the data active = activity change below about -65%; inconclusive = mostly about -30% to -63%; note: % is set by controls: 0 for no effect and ±100 for the full control effect
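GST-E1A and His-tagged CtBP (125 nM each as 5X stock) were preincubated with pin-transferred compound for 2 h at 37 °C in the dark, then glutathione donor and nickel acceptor beads were added for 1 h before AlphaScreen reading.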
G9a block = G9a (human) methyltransferase inhibition; G9a H3K9 monomethylation, AlphaScreen, 2 h; Potency, µM (doses to about 102 µM), for inactives: at the highest dose activity, negative = inhibition, usual class: inhibitors; 350,000 compounds, 8.8% hits; AID 504332; note: potency is the fitted concentration of half-maximal effect; % is set by controls: 0 for no effect and ±100 for the full control effect; nearly all actives have a fitted effect of over 75% in size
Target sequence (Q96KQ7 913-1193 limits assumed): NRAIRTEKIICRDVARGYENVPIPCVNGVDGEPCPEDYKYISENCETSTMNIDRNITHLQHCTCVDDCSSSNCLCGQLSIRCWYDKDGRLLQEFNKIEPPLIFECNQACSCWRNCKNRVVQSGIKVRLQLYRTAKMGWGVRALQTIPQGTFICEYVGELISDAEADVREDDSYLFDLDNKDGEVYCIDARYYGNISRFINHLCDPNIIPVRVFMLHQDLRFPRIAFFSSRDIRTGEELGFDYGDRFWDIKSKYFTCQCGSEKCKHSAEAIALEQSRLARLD
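Enzyme 20 nM + cpd, 15 min RT; add b-H3K9 pep 500 nM / SAM 20 uM; 2 h RT; anti-H3K9me1 Ab 0.5 ug/mL + SA donor / anti-rabbit acceptor beads 20 ug/mL each, 10 min; AlphaScreen read.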
BAZ2B inh = inhibitors of human BAZ2B bromodomain. AlphaScreen BAZ2B-H3K14Ac peptide displacement. Potency, µM (series often up to 114 µM), without a hit: at the top dose activity change, negative = inhibition, usual class: inhibitors. 360,000 compounds, 4.4% hits. Q9UIF8; note: potency is the fitted concentration of half-maximal effect; % is set by controls: 0 for no effect and ±100 for the full control effect; nearly all actives have a fitted effect of over 60% in size
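AlphaScreen luminescence quantifies BAZ2B engagement of H3K14Ac peptide; the protein and biotinylated peptide are both at 50 nM final, buffer PBS pH 7.4 with 0.01% Tween-20, all steps at room temperature.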
Six1-Eya2 blk = Six1/Eya2 interaction inhibition; activity change, % (concentration not given with the values); AlphaScreen GST-Six1/His-Eya2 binding, biochemical; stronger effect = lower value; 360,000 compounds, 0.56% hits; Q15475+O00167; AID 651725; in the data active = activity change below about -65%; inconclusive = mostly about -30% to -63%; note: % is set by controls: 0 for no effect and ±100 for the full control effect
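AlphaScreen luminescence read after one hour at 37 °C in darkness. Pin-transferred compounds met GST-Six1 and His-Eya2 protein (5X stock 250 nM/500 nM) plus glutathione donor and Ni-chelate acceptor beads (5X, 50 ug/mL).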
* hit, by the source's call; [ ] = dose if it differs, or a comment. In the library only some 10% were active in any assay of this set; here they are far more common. Unless noted, calls come from the whole dose curve; as a rule, active = well fitted inhibition curve with a large enough effect; inconclusive = small, poorly fitted or top-dose-only effect; inactive = no such curve, though single readings can be large or run the other way.

What do the screens show for `Cc1ccc2oc(=O)c(/C=C(\O)CC(C)C)nc2c1`?
JMJD2A Tudor inh: -17%; HP1b binding inh: 18%; CtBP-E1A inh: -19; G9a block: 50µM*; BAZ2B inh: -35%; Six1-Eya2 blk: 4

How did COc1cccc(-c2nc(NC(C)(C)C)c3ccccc3n2)c1O do in these assays?
JMJD2A Tudor inh: inconclusive; HP1b binding inh: -10%; CtBP-E1A inh: -9; G9a block: inconclusive; BAZ2B inh: inconclusive; Six1-Eya2 blk: -15

What do the screens show for `CCn1c(-c2csc3c2CCC(C)C3)n[nH]c1=S` (stereo not given)?
JMJD2A Tudor inh: 35µM*; HP1b binding inh: -10%; CtBP-E1A inh: -2; G9a block: 6.3µM*; BAZ2B inh: -30%; Six1-Eya2 blk: -10

Results for CC(C)NC(=O)NC(=O)CN1c2cccc3cccc(c23)S1(=O)=O ?
JMJD2A Tudor inh: 2%; HP1b binding inh: 43%; G9a block: 32µM*; BAZ2B inh: -2%; Six1-Eya2 blk: -1

What do the screens show for `Cc1ccc(NC(=O)CN2C(=O)C(c3ccc(C(C)(C)C)cc3)=NC2(C)C)cc1`?
JMJD2A Tudor inh: -7%; HP1b binding inh: 36%; G9a block: -4%[59 µM]; BAZ2B inh: 2%

Results for COc1cc(/C=N/NC(=O)CCN2CCN(c3ccccc3)CC2)cc(OC)c1OC ?
JMJD2A Tudor inh: -11%; HP1b binding inh: 14%; CtBP-E1A inh: -80*; G9a block: -15%[59 µM]; BAZ2B inh: -6%; Six1-Eya2 blk: -82*

Results for CC(C)(C)NC(=S)NCc1ccc2c(c1)OCO2 ?
JMJD2A Tudor inh: -22%; HP1b binding inh: 0%; CtBP-E1A inh: 8; G9a block: -6%[59 µM]; BAZ2B inh: -7%; Six1-Eya2 blk: 2

What do the screens show for `Cc1ccc(N/N=C(\C#N)C(N)=S)c(C)c1`?
JMJD2A Tudor inh: 45µM*; HP1b binding inh: inconclusive; CtBP-E1A inh: 0; G9a block: 10µM*; BAZ2B inh: inconclusive; Six1-Eya2 blk: -10

How did COc1cc(/C=N/NC(=O)c2sc(N)c(C#N)c2C)ccc1O do in these assays?
JMJD2A Tudor inh: -26%; HP1b binding inh: 48%; CtBP-E1A inh: -83*; G9a block: 2%[12.7 µM]; BAZ2B inh: 0%; Six1-Eya2 blk: -71*

How did O=[N+]([O-])c1ccc(-[n+]2nc(-c3ccccc3)nn2-c2ccccc2)cc1 do in these assays?
JMJD2A Tudor inh: -12%; HP1b binding inh: 11%; CtBP-E1A inh: -92*; G9a block: -20%; BAZ2B inh: -6%; Six1-Eya2 blk: -82*

How did O=[N+]([O-])c1ccc(Oc2ccc(S(=O)(=O)N3CCOCC3)cn2)cc1 do in these assays?
JMJD2A Tudor inh: -8%; HP1b binding inh: 24%; CtBP-E1A inh: 3; G9a block: -44%[59 µM]; BAZ2B inh: 12%; Six1-Eya2 blk: 1

What do the screens show for `O=C(CN1CCCc2ccccc21)N/N=C/c1c(O)ccc2ccccc12`?
JMJD2A Tudor inh: inconclusive; HP1b binding inh: inconclusive; CtBP-E1A inh: inconclusive; G9a block: 40µM*; BAZ2B inh: -12%; Six1-Eya2 blk: inconclusive

How did Cc1cc(NC(=O)c2cnn(-c3ccccc3)c2-n2cccc2)ccc1Br do in these assays?
JMJD2A Tudor inh: -2%; HP1b binding inh: 24%; G9a block: -3%[59 µM]; BAZ2B inh: -36%

Results for COc1ccc(-c2noc(-c3ccc(NCCc4ccccc4)c([N+](=O)[O-])c3)n2)cc1 ?
JMJD2A Tudor inh: 0%; HP1b binding inh: 37%; G9a block: inconclusive; BAZ2B inh: 7%

How did C/C(N)=C(/C#N)C(=O)CSc1cc(Cl)ccc1Cl do in these assays?
JMJD2A Tudor inh: -7%; HP1b binding inh: 28%; CtBP-E1A inh: 6; G9a block: inconclusive; BAZ2B inh: -18%; Six1-Eya2 blk: 2

What do the screens show for `Cc1ccccc1NC(=S)NC(=O)c1cc(-c2ccccc2)nc2ccccc12`?
JMJD2A Tudor inh: inconclusive; HP1b binding inh: -24%; CtBP-E1A inh: -17; BAZ2B inh: -37%; Six1-Eya2 blk: -16
